Compound activity: PubChem BioAssay, National Center for Advancing Translational Sciences (NCATS)
This is a sample that favours compounds with a hit; in the whole collection about 12% have one here.
BAZ2B inh – inhibitors of human BAZ2B bromodomain | Q9UIF8 | AlphaScreen BAZ2B-H3K14Ac peptide displacement | Potency, µM (highest dose often 114 µM), for the others: at the highest dose activity change, negative = inhibition, most hits filed as inhibitors | 4.4% of 360,000 active | AID 504333; also: % is scaled to controls: 0 for no effect and ±100 for the full control effect; nearly all actives have a fitted effect of over 60% in size
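Complex of BAZ2B and biotin-H3K14Ac (50 nM apiece) forms over 30 min at RT, then faces library compounds up to 110 uM for another 30 min; AlphaScreen beads added, 20 min dark incubation, luminescence read.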
HP1b binding inh – inhibitors of HP1-beta chromodomain binding to methylated histone tails; P83916; AlphaScreen HP1-beta / biotin-H3K9me3 peptide binding; Potency, µM (doses to about 114 µM), without a hit: at the highest dose activity change, negative = inhibition, hits mostly inhibitors; 0.56% of 390,000 active; also: nearly all actives have a fitted effect of over 70% in size
Target sequence (P83916 whole entry, looked up): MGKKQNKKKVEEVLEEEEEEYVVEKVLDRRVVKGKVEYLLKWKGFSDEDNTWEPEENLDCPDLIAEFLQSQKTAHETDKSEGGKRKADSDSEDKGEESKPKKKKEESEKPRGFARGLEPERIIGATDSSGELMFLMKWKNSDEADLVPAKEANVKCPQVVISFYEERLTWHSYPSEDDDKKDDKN
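Compound inhibition of the preformed complex between 50 nM HP1-beta and 50 nM biotinylated H3K9me3 peptide was read by AlphaScreen. Buffer was PBS pH 7.4 with 0.01% Tween-20. Incubations ran 30 min at room temperature, with 10 ug/mL donor/acceptor beads.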
TDP1 inh – blocks human tyrosyl-DNA phosphodiesterase 1 | Potency, µM (top dose mostly 130 µM), inactives show at the highest dose activity change, negative = inhibition, most hits filed as inhibitors | 0.28% of 350,000 active | AID 485290 | Q9NUW8 | recombinant TDP1, AlphaScreen DNA substrate cleavage; also: % is scaled to controls: 0 for no effect and ±100 for the full control effect; nearly all actives have a fitted effect of over 40% in size
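E. coli-derived human Tdp1, 1 nM final. Cpd preinc 15 min RT; substrate 15 nM final, 5 min RT; AS bead mix 10 ug/ml final, 10 min RT. Signal loss = tyrosine-FITC cleavage. No-enzyme wells = max signal.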
G9a inh – blocks human histone lysine methyltransferase G9a. 8.8% of 350,000 active. G9a H3K9 monomethylation, AlphaScreen, 2 h. Q96KQ7. AID 504332. Potency, µM (highest dose often 102 µM), without a hit: top-dose activity, negative = inhibition, hits mostly inhibitors; also: % is scaled to controls: 0 for no effect and ±100 for the full control effect; nearly all actives have a fitted effect of over 75% in size
Target sequence (Q96KQ7 913-1193 limits assumed): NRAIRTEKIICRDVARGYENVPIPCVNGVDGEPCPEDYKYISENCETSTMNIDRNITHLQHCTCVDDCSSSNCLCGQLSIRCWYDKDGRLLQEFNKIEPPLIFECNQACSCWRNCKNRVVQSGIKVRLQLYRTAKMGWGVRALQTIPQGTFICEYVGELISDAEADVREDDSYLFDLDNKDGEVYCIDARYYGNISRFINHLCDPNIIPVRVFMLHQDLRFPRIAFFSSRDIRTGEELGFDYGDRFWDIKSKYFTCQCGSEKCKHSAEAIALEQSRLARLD
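Signal arises when biotinylated H3K9 peptide, once monomethylated, bridges streptavidin donor and antibody-captured acceptor beads. Enzyme at 20 nM was preincubated 15 min with test compounds; peptide 500 nM and SAM 20 uM then reacted for 2 h.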
Sfp inh – Sfp phosphopantetheinyl transferase inhibition; Biochemical Sfp PPTase activity, qHTS; Potency, µM, for inactives: largest response in the series, negative = inhibition, most hits filed as inhibitors; 3.5% of 310,000 active; AID 1490;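 also: the enzyme is Sfp with the accession as filed and its product quenches rhodamine fluorescence; 0% = enzyme reaction without inhibitor and -100% = no enzyme wells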
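Compounds were incubated with enzyme (final 15 nM) for 15 min at room temperature before substrate addition started the reaction. Fluorescence at 525 nm excitation, 598 nm emission was recorded immediately and after 30 minutes.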
JMJD2A Tudor inh – inhibitors of human JMJD2A Tudor domain | O75164 | AlphaScreen JMJD2A-Tudor / H3K4me3 peptide binding | Potency, µM (series often up to 114 µM), inactives show at the top dose activity change, negative = inhibition, usual class: inhibitors | 4.4% of 390,000 active | AID 504339; also: % is scaled to controls: 0 for no effect and ±100 for the full control effect; nearly all actives have a fitted effect of over 50% in size
An asterisk follows results filed as active; ? = inconclusive; / = no result given; ! = a repeat was not active; [ ] = remark or other dose. Calls follow the shape of the dose curve; as a rule, active = well fitted curve in the direction sought with a large enough effect; inconclusive = small, poorly fitted or top-dose-only effect, or another doubt; inactive = no such curve, though single readings can be large; an effect the other way counts as inactive or inconclusive. Potency is read from the fitted curve at half-maximal effect.

SMILES	BAZ2B inh	HP1b binding inh	TDP1 inh	G9a inh	Sfp inh	JMJD2A Tudor inh
CCCCCC1=C2CNC(Cc3ccccc3)(C(=O)OC)C=C2C(C)C1=O (configuration not stated)	/	/	0%	/	4%	/
O=C(O)CC/C(=C\c1ccc(Cl)c([N+](=O)[O-])c1)c1nc2ccccc2s1	-39%	19%	-3%	-48%	-14%	-25%
CCn1c(SCC(=O)Nc2oc(-c3ccccc3)c(-c3ccccc3)c2C#N)nnc1-c1ccncc1	?	-18%	9%	7.9µM*	-7%	?
O=C(Oc1ccccc1Cl)C1CCN(C(=O)c2ccc(F)cc2)CC1	-2%	34%	-1%	?	/	-4%
CC1CCN(S(=O)(=O)c2cc([N+](=O)[O-])ccc2Cl)CC1	?	?	3%	?	8%	?
O=C(NC(=S)NNC(=O)c1ccccc1O)c1ccc(F)cc1	?	9%	/	4%	18%	56µM*
C=C1C(CCl)(CCl)C2(Cl)C(Cl)C(Cl)C1(Cl)C2(Cl)Cl (configuration not stated)	/	/	6%	?	-18%	/
CC(=O)N1CC=CC1(CC(C)C)C(=O)O (configuration not stated)	/	/	7%	/	20%	/
COc1cc(/C=C2\SC(=S)N(NC(=O)c3ccc(O)cc3)C2=O)ccc1O	40µM*	56µM*	/	-47%[12.7 µM]	5%	?
CO[C@]1(NC(=O)C2SC(=C(C(N)=O)C(=O)O)S2)C(=O)N2C(C(=O)O)=C(CSc3nnnn3C)CS[C@H]21 (some centres not stated)	/	/	/	17%[21.5 µM]	-18%	/
COc1cc(OC)cc(C(=O)N(Cc2ccco2)c2c(N)n(Cc3ccccc3)c(=O)[nH]c2=O)c1	/	30%	/	/	/	-1%
CCN1CCN(c2ncc3c(n2)CCN(Cc2ccc(OC(C)C)cc2)C3)CC1	?	-12%	4%	?	/	?
CCCc1ccc(O)c(N=Cc2cc(Br)cc(OCC)c2O)c1	?	22%	8%	5.6µM*	-13%	?
COc1cccc(/C=C2\SC(=S)N(CCCC(=O)N3CCCCC3CCO)C2=O)c1 (configuration not stated)	25µM*	-36%[57 µM]	10%	?	-24%	20µM*
C=C(C)[C@@H]1C2=CC(C(=O)OC)=C(C[C@@H](C(=C)C)[C@H]3O[C@H]3C3=C[C@H]1OC3=O)O2	/	56%	1%	/	/	-5%
O=[N+]([O-])c1cccc(-c2nc3ccc([N+](=O)[O-])cc3[nH]2)c1	7%	-2%	0%	79µM*	9%	20µM*
COc1ccc2c(ccn2S(=O)(=O)c2ccccc2)c1	112%	95%	/	/	3%	80%
O=C(Nc1ccc([N+](=O)[O-])cc1)c1cccc(S(=O)(=O)Nc2ccccn2)c1	-15%	38%	1%	-14%	5%	-7%
Cc1cc(CNC(=S)Nc2ccc(S(=O)(=O)Nc3ncccn3)cc2)nn1C	-2%	36%	5%[56.1 µM]	/	-15%	-4%
Cc1cc(C)nc(SC2CC(=O)N(c3ccc(C)c(C)c3)C2=O)n1 (configuration not stated)	-1%	58%	1%	/	1%	2%
O=C(c1cccnc1)N1CCN(C(=O)c2ccco2)CC1	0%	15%	-2%	6%[59 µM]	13%	3%
O=C(COC(=O)Cc1ccc(F)cc1)Nc1ccc2[nH]c(=O)[nH]c2c1	-2%	11%	/	50µM*	/	-25%
O=C(O)c1ccc(N=C2NC(=O)C(CO)(CO)S2)cc1	3%	17%	6%	-49%	2%	1%
Cc1cc(C)nc(NC(=O)CSc2nn(-c3ccccc3)c(=S)s2)n1	79µM*	12%	/	?	-6%	?
CCOC1CCCC(n2cnc3c(=S)nc[nH]c32)O1 (configuration not stated)	/	?	/	/	/	18µM*
SMILES	BAZ2B inh	HP1b binding inh	TDP1 inh	G9a inh	Sfp inh	JMJD2A Tudor inh
O=C(NNC(=O)c1n[nH]c2ccccc12)c1ccccc1	2%	40%	-14%	-33%	/	-5%
N#C/C(=N\Nc1ccc([N+](=O)[O-])cc1)C(N)=S	14µM*	35µM*	12%	/	45µM*	28µM*
CCC1(O)CCCC2C3CCC4CC(=O)CCC4(C)C3C(=O)CC21C (configuration not stated)	/	-1%	/	/	/	-2%
O=c1c2ccccc2nc(N2CCN(c3ccccc3)CC2)n1Cc1ccccc1	-31%	10%	3%	?	-2%	-31%
CC[n+]1c(/C=C/c2ccc(OC(C)=O)c(OC)c2)ccc2ccccc21	-8%	-27%	/	25µM*	-15%	?
CC#CCN1c2ccccc2[C@]23C[C@@H](C(=O)OC)N(S(=O)(=O)c4cccs4)C2=NC(C(=O)OC)=C(C(=O)OC)[C@H]13	/	/	9%[12.3 µM]	/	-5%	/
Cn1c(=O)c2c(SCc3cccnc3)nc(CC(C)(C)C)nc2n(C)c1=O	0%	62%	1%	1%	56µM*	-11%
CN(C)CCNc1ccc(CO)c2oc3ccc(O)cc3c(=O)c12	/	-3%	/	/	/	?
Cc1nn(C)cc1CN(C)Cc1ccc(OCC(O)CN2CCCCC2)cc1 (configuration not stated)	3%	45%	-2%	5%	8%	1%[11.4 µM]
Cc1ccccc1-n1sc2cc(F)ccc2c1=O	4.5µM*	16µM*	10%	-113%	0.56µM*	4.5µM*
CCOc1ccc2nc(NC(=O)Cn3c(C)csc3=O)sc2c1	-7%	13%	-10%	40µM*	/	-17%
COc1cc(CN2CCN(CCCc3ccccc3)C(CCO)C2)cc(OC)c1O (configuration not stated)	4%	23%	/	40µM*	-5%	-9%
CC(=O)OC(C(=O)N1CCN(c2ccc(F)cc2)CC1)c1ccccc1 (configuration not stated)	-9%	40%	-4%	-39%[59 µM]	8%	-17%
O=C(Nc1cnc(N2CCC(N3CCCCC3)CC2)c(C(=O)O)c1)c1ccc(Br)cc1	?	-3%	-14%	?	/	79µM*
CCn1c(Cc2c(C)[nH]c3ccccc23)n[nH]c1=S	-35%	15%	/	1.8µM*	0%	4µM*
CCOC(=O)c1cc2c(=O)n3ccccc3nc2n(Cc2ccco2)c1=NC(=O)c1ccccc1OC	-26%	7%	79µM*!	-29%	35µM*	?
CCOC(=O)C1CCN(Cc2cccc(Oc3ccc(Cl)cc3)c2)CC1	?	-30%	/	?	-26%	28µM*
